In PubChem BioAssay (NCI):
This is part of a sample that, as a whole, favours compounds with a hit. Of some 79,000 tested, about 15% had one in any assay. Activity calls are given as the source filed them. No stated cut-off is given here; in the data, active means growth inhibition above about 70%; inactive means the rest.

What was measured:
[1] = NCI Yeast Anticancer Drug Screen. Data for the rad50 strain (AID 155);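 further: 0% = growth of vehicle-only cultures of the same strain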; conditions: S. cerevisiae rad50 strain growth inhibition, hits give high values
Procedure, shortened: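 Vehicle-treated cultures provide the reference for the growth inhibition reported for compound-exposed, repair-deficient yeast.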

[2] = NCI Yeast Anticancer Drug Screen. Data for the mec2-1 strain (AID 157); conditions: S. cerevisiae mec2-1 strain, hits give high values
Procedure, shortened: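 Yeast mec2-1 mutant treated with compound. Readout: growth inhibition vs vehicle controls.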

[3] = NCI Yeast Anticancer Drug Screen. Data for the sgs1 mgt1 strain (AID 161);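 further: 0% = growth of cultures given vehicle only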; conditions: S. cerevisiae sgs1 mgt1 strain, hits give high values
Procedure, shortened: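 Test agents were incubated with a DNA-repair-mutant yeast strain. Growth was then read and compared against vehicle-treated controls.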

[4] = NCI Yeast Anticancer Drug Screen. Data for the cln2 rad14 strain (AID 165);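 further: 0% = growth equal to vehicle treated cultures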; conditions: S. cerevisiae cln2 rad14 strain, hits give high values
Procedure, shortened: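 cln2 rad14 yeast strain; compound exposure; growth inhibition read vs vehicle controls.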

[5] = NCI Yeast Anticancer Drug Screen. Data for the bub3 strain (AID 167); conditions: S. cerevisiae bub3 mutant strain, hits give high values
Procedure, shortened: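 Mutant yeast screening strain plus compound; vehicle-treated cultures serve as the 0% inhibition reference.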

[6] = NCI Yeast Anticancer Drug Screen. Data for the mlh1 rad18 strain (AID 175); conditions: S. cerevisiae mlh1 rad18 strain growth inhibition, hits give high values
Procedure, shortened: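 Yeast w/ defined DNA-repair lesions; compound exposure; growth vs vehicle controls → % inhibition.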

[7] = at 5.0 µM (retest, dose inferred, filed as 0.5)
[8] = at 50.0 µM (retest, dose inferred, filed as 5.0)

Measured: growth inhibition

Cc1c(CNc2ccc(Cl)c(Cl)c2Cl)cnc2nc(N)nc(N)c12
inactive: [1]; [7] 40% | [2]; [7] 27% | [2]; [8] 53% | [2]; at 50.0 µM 44.5% | [3]; [7] 19% | [3]; [8] 52% | [3]; at 50.0 µM 64.5% | [4]; [7] 34% | [4]; [8] 60% | [4]; at 50.0 µM 43.4% | [5]; [7] 28% | [5]; [8] 46% | [5]; at 50.0 µM 51.5% | [6]; [7] 30% | [6]; [8] 56% | [6]; at 50.0 µM -36.1%
active: [1]; [8] 86% | [1]; at 50.0 µM 78.5%

Fc1ccc(NC(=S)SCc2ccccc2)cc1F
active: [1]; [8] 89% | [1]; at 50.0 µM 97.3% | [2]; [8] 92% | [2]; at 50.0 µM 99% | [3]; [8] 94% | [3]; at 50.0 µM 99.2% | [4]; [8] 81% | [4]; at 50.0 µM 92.5% | [5]; [8] 95% | [5]; at 50.0 µM 89.8% | [6]; [8] 97% | [6]; at 50.0 µM 99.2%
inactive: [1]; [7] 4% | [2]; [7] 2% | [3]; [7] 5% | [4]; [7] -6% | [5]; [7] 6% | [6]; [7] 0%

CCc1[nH]c2ccccc2c1N1C(=O)CC2(CCN(Cc3ccccc3)CC2)CC1=O
inactive: [1]; [7] -4% | [1]; [8] 1% | [1]; at 50.0 µM 32.1% | [2]; [7] 1% | [2]; [8] 25% | [2]; at 50.0 µM 6.25% | [3]; [7] -75% | [3]; [8] 23% | [3]; at 50.0 µM 32.4% | [4]; [7] -1% | [4]; [8] 2% | [4]; at 50.0 µM 3.7% | [5]; [7] -6% | [5]; [8] 8% | [5]; at 50.0 µM 35.5% | [6]; [7] -6% | [6]; [8] 10% | [6]; at 50.0 µM 19.7%

O=C(/C=C/c1ccccc1)CCN1CCC2CCC(C2)C1 (configuration not stated)
active: [2]; [8] 82% | [2]; at 50.0 µM 93% | [3]; at 50.0 µM 76.1% | [5]; [8] 79% | [6]; [8] 81% | [6]; at 50.0 µM 79.5%
inactive: [1]; [7] 2% | [1]; [8] 55% | [1]; at 50.0 µM 62.9% | [2]; [7] 9% | [3]; [7] 15% | [3]; [8] 54% | [4]; [7] 11% | [4]; [8] 58% | [4]; at 50.0 µM 27.6% | [5]; [7] 3% | [5]; at 50.0 µM 46.9% | [6]; [7] 8%

O=C(C=P(c1ccccc1)(c1ccccc1)c1ccccc1)c1ccccc1-c1ccccc1C(=O)C=P(c1ccccc1)(c1ccccc1)c1ccccc1
active: [1]; [7] 98% | [1]; [8] 92% | [1]; at 50.0 µM 87.9% | [2]; [7] 99% | [2]; [8] 92% | [2]; at 50.0 µM 90.8% | [3]; [7] 99% | [3]; [8] 87% | [3]; at 50.0 µM 90.5% | [4]; [7] 97% | [4]; [8] 93% | [4]; at 50.0 µM 88.5% | [5]; [7] 99% | [5]; [8] 93% | [5]; at 50.0 µM 88.2% | [6]; [7] 95% | [6]; [8] 88% | [6]; at 50.0 µM 90.4%

CC(=O)NC1=C(Cl)C(=O)c2ccccc2C1=O
inactive: [4]; [7] 21%
active: [1]; [7] 91% | [1]; [8] 99% | [1]; at 50.0 µM 99.5% | [2]; [7] 93% | [2]; [8] 99% | [2]; at 50.0 µM 99.5% | [3]; [7] 70% | [3]; [8] 100% | [3]; at 50.0 µM 99.7% | [4]; [8] 99% | [4]; at 50.0 µM 98.8% | [5]; [7] 96% | [5]; [8] 99% | [5]; at 50.0 µM 99.4% | [6]; [7] 96% | [6]; [8] 99% | [6]; at 50.0 µM 99.5%

CN(C)N=Nc1c(-c2ccccc2)n[nH]c1-c1ccccc1
active: [1]; [7] 95% | [1]; [8] 99% | [1]; at 50.0 µM 99.6% | [2]; [7] 99% | [2]; [8] 100% | [2]; at 50.0 µM 99.5% | [3]; [7] 99% | [3]; [8] 100% | [3]; at 50.0 µM 99.3% | [4]; [7] 99% | [4]; [8] 99% | [4]; at 50.0 µM 99.5% | [5]; [7] 99% | [5]; [8] 99% | [5]; at 50.0 µM 99.5% | [6]; [7] 99% | [6]; [8] 100% | [6]; at 50.0 µM 99.5%

C/C(=C\N1CCN(c2ccc(Cl)cc2)C(C)C1)C(=O)c1ccccc1 (configuration not stated)
active: [1]; [8] 89% | [2]; [8] 92% | [3]; [8] 89% | [3]; at 50.0 µM 79.8% | [4]; [8] 86% | [5]; [8] 92% | [6]; [8] 87%
inactive: [1]; [7] 7% | [1]; at 50.0 µM 52.9% | [2]; [7] 4% | [2]; at 50.0 µM 30.7% | [3]; [7] 15% | [4]; [7] -2% | [4]; at 50.0 µM 27.8% | [5]; [7] -1% | [5]; at 50.0 µM 24.9% | [6]; [7] 4% | [6]; at 50.0 µM 57.3%

O=C(Sc1ccccc1)C1OC12CCCCC2 (configuration not stated)
inactive: [1]; [7] -160% | [1]; [8] -116% | [1]; at 50.0 µM 50.5% | [2]; [7] -48% | [2]; [8] -44% | [2]; at 50.0 µM 31.2% | [3]; [7] -68% | [3]; [8] -47% | [3]; at 50.0 µM 63.8% | [4]; [7] -62% | [4]; [8] -75% | [4]; at 50.0 µM -8.05% | [5]; [7] -65% | [5]; [8] -57% | [5]; at 50.0 µM 8.8% | [6]; [7] -122% | [6]; [8] -90% | [6]; at 50.0 µM 50.1%
